# Measured values: PubChem BioAssay (NCATS)
# Records with an inconclusive call do not appear. Calls of active or inactive are those of the source. Unless noted, the call rests on the fitted dose curve; in most records, active means well fitted curve in the direction sought with a large enough effect; inconclusive means small, poorly fitted or top-dose-only effect, or another doubt; inactive means no such curve, though single readings can be large; an effect the other way counts as inactive or inconclusive.
# Columns and labels:
# [1] = qHTS Assay for Identifying Gametocytocidal Compounds (AID 743244);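 further: on the % scale 0 is the no-effect control and ±100 the full control effect; actives lower the fluorescent signal which means gametocytes are killed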; conditions: P. falciparum 3D7 stage III-V gametocytes, alamarBlue, 72 h; max response: stronger effect = lower value
# Method in brief: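 Fluorescence at Ex 525/Em 598 nm, recorded 24 h after alamarBlue addition, reports residual metabolic activity of 3D7 gametocytes (stages III–V) following 72 h compound exposure at 37 °C, 5% CO2.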
# [2] = Drug repurposing screens with cells derived from glioblastoma tumor samples (AID 1345199); conditions: GBM patient neurospheres viability, ATP luminescence, 48 h; Potency: tumour line A; series mostly up to 45.9 µM; further: on the % scale 0 is the no-effect control and ±100 the full control effect; nearly all actives have a fitted effect of over 40% in size
# Method in brief: (§1)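 Four patient lines of CD133+ GBM neurospheres were screened at several concentrations; hits were retested in those lines plus three slower-growing GBM lines, using 48-hour treatment and ATP-based viability.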
# [3] = system: astro; assay: as above; conditions: viability, ATP luminescence, 48 h; series mostly up to 45.9 µM
# Method in brief: as §1
# [4] = P-glycoprotein substrates identified in KB-8-5-11 adenocarcinoma cell line, qHTS therapeutic library screen (AID 1346987); further: potency means the concentration at half of the fitted maximal effect; nearly all actives have a fitted effect of over 65% in size
# Method in brief: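 KB-8-5-11: colchicine-selected sub-line of KB-3-1 over-expressing P-gp; assay medium lacked colchicine. 72 h drug exposure at 37 degree C, CellTiter-Glo.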
# [5] = Confirmatory qHTS for VERO E6 Cytotoxicity Assay: Counterscreen for SARS-CoV-2 CPE Assay (AID 1508605; calls by dose curve; further: on the % scale 0 is the no-effect control and ±100 the full control effect; nearly all actives have a fitted effect of over 60% in size)
# [6] = Confirmatory qHTS for activators (rescue) of SARS-CoV-2 Cytopathic Effect (CPE) (AID 1508606; calls by dose curve; further: potency means the concentration at half of the fitted maximal effect; nearly all actives have a fitted effect of over 70% in size)
# [7] = target: Glutathione peroxidase 1 (Homo sapiens) (UniProt P07203); assay: Primary qHTS Assay for Inhibitors of Recombinant Selenoprotein Glutathione Peroxidase 1 (GPX1) (AID 1845191); further: nearly all actives have a fitted effect of over 65% in size
# Glutathione peroxidase 1 (Homo sapiens), sequence (P07203 whole entry, looked up): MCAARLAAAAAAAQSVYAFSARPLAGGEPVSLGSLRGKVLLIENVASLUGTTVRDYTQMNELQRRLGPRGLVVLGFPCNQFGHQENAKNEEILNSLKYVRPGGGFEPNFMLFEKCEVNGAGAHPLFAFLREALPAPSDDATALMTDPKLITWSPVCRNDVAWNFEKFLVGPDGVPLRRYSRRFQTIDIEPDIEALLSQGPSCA
# Method in brief: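 10 nM GPX1 + cpd, 30 min RT; start w/ 1 mM GSH, 0.5 mM cumene hydroperoxide, 0.5 mM NADPH, 100 nM GR, 0.01% BSA; buffer 50 mM Tris-HCl pH 7.5, 2 mM EDTA, 150 mM NaCl; Fl 340/450, 0 & 15 min.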
# [8] = P-glycoprotein substrates identified in KB-3-1 adenocarcinoma cell line, qHTS therapeutic library screen (AID 1346986);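 further: potency means the concentration at half of the fitted maximal effect; potency is for cytotoxicity meaning loss of cell viability; nearly all actives have a fitted effect of over 60% in size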
# Method in brief: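 Counter-screen: cherry-picked hits retested in the KB pair and in HEK-293 pcDNA/MDR-19 cells ± tariquidar. Primary screen used 72 h CellTiter-Glo viability in KB-3-1 and KB-8-5-11.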
# [9] = Primary qHTS for inhibitors of nuclear receptor binding SET domain protein 2 (NSD2) in an isogenic RCH-ACV NSD2 p.E1099K mutant (9B) (AID 1645876); further: potency means the concentration at half of the fitted maximal effect; nearly all actives have a fitted effect of over 70% in size
# [10] = Primary qHTS for inhibitors of nuclear receptor binding SET domain protein 2 (NSD2) in an RCH-ACV wild type WT cells (2C) (AID 1645877); further: potency means the concentration at half of the fitted maximal effect; nearly all actives have a fitted effect of over 70% in size
# [11] = target: Catechol O-methyltransferase (Homo sapiens) (UniProt P21964); assay: Confirmatory Screen for Target Class Profiling of Small Molecule Inhibitors of Methyltransferases (AID 1745852; calls by dose curve; further: potency means the concentration at half of the fitted maximal effect); conditions: MTase-Glo luminescence, SAH detection, recombinant enzyme; measured here: COMT max response; stronger effect = lower value
# Catechol O-methyltransferase (Homo sapiens), sequence (P21964 whole entry, looked up): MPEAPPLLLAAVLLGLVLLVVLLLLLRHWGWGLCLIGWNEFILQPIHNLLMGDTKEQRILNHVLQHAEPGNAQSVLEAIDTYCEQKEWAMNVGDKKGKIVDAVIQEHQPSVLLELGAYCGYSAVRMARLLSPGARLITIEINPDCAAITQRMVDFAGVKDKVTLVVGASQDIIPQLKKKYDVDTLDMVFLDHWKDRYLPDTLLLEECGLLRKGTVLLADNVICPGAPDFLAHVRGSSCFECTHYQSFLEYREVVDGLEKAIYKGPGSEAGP
# [12] = target: Guanidinoacetate N-methyltransferase (Homo sapiens) (UniProt Q14353); assay: as above; conditions: activity change, negative = inhibition: at 57.3 µM (top of the series) unless noted
# [13] = target: Nicotinamide N-methyltransferase (Homo sapiens) (UniProt P40261); assay: as above; conditions: MTase-Glo luminescence, SAH detection, recombinant enzyme; measured here: NNMT max response; stronger effect = lower value
# Nicotinamide N-methyltransferase (Homo sapiens), sequence (P40261 whole entry, looked up): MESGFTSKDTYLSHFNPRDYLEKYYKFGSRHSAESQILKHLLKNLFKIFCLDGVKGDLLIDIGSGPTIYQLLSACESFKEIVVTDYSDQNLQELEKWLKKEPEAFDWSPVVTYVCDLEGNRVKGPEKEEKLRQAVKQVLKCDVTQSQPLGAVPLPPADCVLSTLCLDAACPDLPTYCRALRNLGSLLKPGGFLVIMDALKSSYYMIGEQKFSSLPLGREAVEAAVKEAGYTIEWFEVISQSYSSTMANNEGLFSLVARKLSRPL
# [14] = target: Phenylethanolamine N-methyltransferase (Homo sapiens) (UniProt P11086); assay: as above; conditions: MTase-Glo luminescence, SAH detection, recombinant enzyme; measured here: PNMT max response; stronger effect = lower value
# Phenylethanolamine N-methyltransferase (Homo sapiens), sequence (P11086 whole entry, looked up): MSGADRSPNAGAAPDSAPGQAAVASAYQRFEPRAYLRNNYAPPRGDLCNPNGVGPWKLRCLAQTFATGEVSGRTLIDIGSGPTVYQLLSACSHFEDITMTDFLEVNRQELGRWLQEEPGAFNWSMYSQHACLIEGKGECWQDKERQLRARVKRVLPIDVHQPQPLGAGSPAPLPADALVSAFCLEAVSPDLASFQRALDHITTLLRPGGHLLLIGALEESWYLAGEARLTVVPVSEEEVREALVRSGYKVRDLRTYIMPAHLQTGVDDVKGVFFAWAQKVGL
# [15] = qHTS for Inhibitors of the Functional Ribonucleoprotein Complex (vRNP) of Lassa (LASV) Arenavirus: LASV Primary Screen - GLuc reporter signal (AID 1347082; calls by dose curve; tested in HEK293 reporter line; further: on the % scale 0 is the no-effect control and ±100 the full control effect; nearly all actives have a fitted effect of over 60% in size)
structure (smiles),measurement,setting,value
c1ccc2c(c1)Sc1ccccc1N2C[C@@H]1CN2CCC1CC2,max response,[1],-2.33% (inactive)
same,Potency,[2],inactive
same,Potency,[3],inactive
CC(=O)O[C@@H]1CC2C(C)(C)C(=O)C=C[C@]2(C)C2CC[C@]3(C)C(=CC(=O)O[C@H]3c3ccoc3)[C@@]21C (stereo partly specified),Potency,[4],14.6 µM (active)
same,Potency,[5],inactive
same,Potency,[6],11.2 µM (active)
same,Potency,[7],inactive
CC1Oc2cc3c(-c4c(O)cc(O)c5c(O)c6c(cc45)OC(C)C(C)C6=O)c(O)cc(O)c3c(O)c2C(=O)C1C (stereo unspecified),Potency,[8],5.8 µM (active)
same,Potency,[9],1.3 µM (active)
same,Potency,[10],1.16 µM (active)
same,activity,[11],-48.2%
same,Potency,[12],24.1 µM (active)
same,activity,[13],-21.1%
same,activity,[14],-60.9%
same,Potency,[7],inactive
COc1cc2c(cc1OC)-c1c(OC)c(OC)c(OC)c3ccnc(c13)C2=O,Potency,[15],inactive
